Measured values as given in PubChem BioAssay.
Values without a mark were called inactive.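 The calls were made as follows: active = fluorescence slope higher than the sample average by over 3 SD (cut at about -0.22 in these data, passing the limit was not always enough); inactive = the rest.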

What follows are compounds tested against Voltage-gated potassium channel subunit beta-2 (Rattus norvegicus) (UniProt P62483) (assay: KvBeta enzyme negative modulators, primary screen, biochemical, NADPH fluorescence (AID 622;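 also: slope of raw intensity against log time taken from 70 to 1610 s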)). Settings: recombinant KvBeta, 4-cyanobenzaldehyde reduction, at 10 µM, active compounds read high.
Sequence of Voltage-gated potassium channel subunit beta-2 (Rattus norvegicus) (P62483 whole entry, looked up): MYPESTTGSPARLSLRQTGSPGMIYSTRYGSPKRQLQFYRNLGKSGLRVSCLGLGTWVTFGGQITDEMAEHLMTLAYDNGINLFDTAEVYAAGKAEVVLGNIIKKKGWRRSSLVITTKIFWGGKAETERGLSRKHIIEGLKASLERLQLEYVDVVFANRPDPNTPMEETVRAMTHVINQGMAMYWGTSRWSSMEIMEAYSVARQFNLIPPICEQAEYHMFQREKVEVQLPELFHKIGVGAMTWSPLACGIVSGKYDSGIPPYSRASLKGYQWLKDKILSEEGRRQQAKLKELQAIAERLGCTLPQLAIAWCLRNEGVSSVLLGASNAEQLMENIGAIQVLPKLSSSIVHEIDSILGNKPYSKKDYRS

Compared with `CC12CN3CC(C)(CN(C1)C3c1ccc(Cl)cc1Cl)C2=O` (stereo unspecified), `COc1ccc(C)cc1NC(=O)CN(Cc1nnc(-c2ccc(Cl)cc2)o1)C1CCCC1` is higher in fluorescence slope: -0.557 for the first, -0.478 for the second.

First: CCOC(=O)c1ccc(NC(=O)CSC2=NC(=O)C(CC)C(=O)N2)cc1 (stereo unspecified)
Second: Nn1c(SCC(=O)Nc2ccc(F)cc2)nnc1-c1cccnc1
The fluorescence slope of the first is lower: -0.569 for the first, -0.397 for the second.

Going from `O=C(C1CCCN(S(=O)(=O)c2cccnc2)C1)N1CCn2c1nc1ccccc12` (stereo unspecified) to `CC(Sc1nc(-c2ccccc2)cc(C(F)(F)F)n1)C(=O)N1CCCC1` (stereo unspecified), the fluorescence slope rises from -0.595 to -0.506.

First: Cc1occc1-c1nc(-c2ccncc2)no1
Second: CC(CCc1ccccc1)NCc1ccncc1 (stereo unspecified)
The fluorescence slope of the first is lower: -0.523 for the first, -0.409 for the second.

Compared with `Cn1c(=O)c2c(nc(SCC(=O)NCc3ccco3)n2C)n(C)c1=O`, `Cc1csc(SCCn2c(N3CCCC3)nc3c2c(=O)[nH]c(=O)n3C)n1` is higher in fluorescence slope: -0.611 for the first, -0.38 for the second.

Compared with `CCCCP(=O)(CCCC)Cc1ccccc1O`, `CCCCCSc1nc2c(cnn2-c2ccccc2)c(=O)[nH]1` is higher in fluorescence slope: -0.474 for the first, -0.399 for the second.

Compared with `CN(C)c1nc(N)nc(-c2nc3ccccc3s2)n1`, `Clc1ccc(Nc2ncnc3c2cnn3-c2ccccc2)cc1` is lower in fluorescence slope: -0.489 for the first, -0.496 for the second.

First: Cc1ccc(NC(=O)c2ccco2)c(NC(=O)c2cccs2)c1
Second: CCOC(=O)c1ccccc1NC1c2ccccc2C(=O)N1C1CCN(C(=O)OCC)CC1 (stereo unspecified)
The fluorescence slope of the first is higher: -0.375 for the first, -0.463 for the second.
